Several values for one entry are separate records, joined by “and”; a condition that tells them apart may be missing. Equal entries are not always repeated. Records with an inconclusive call do not appear. Activity calls are given as the source filed them. Unless noted, calls come from the whole dose curve; as a rule, active = well fitted cell-killing curve with a large enough effect; inconclusive = small, poorly fitted or top-dose-only effect; inactive = flat fitted curve, though single readings scatter.
What was measured:
[1] = Cell Viability - LYMP2-023 (AID 975);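 note: cellular ATP measured by luciferase luminescence as viability proxy; series mostly up to about 92 µM; plate controls were DMSO only for no effect and 92 µM tetraoctylammonium bromide control for full effect; nearly all actives have a fitted effect of over 55% in size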
How it was run: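 In this qHTS, ATP-based luciferase luminescence (CellTiter-Glo) is quantified in human lymphoblastoid cells after 24 hr compound treatment at 37 C; tetraoctylammonium bromide serves as positive control. Concentration-response curves are Hill-fitted to give AC50.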

[2] = Cell Viability - LYMP2-025 (AID 976);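 note: series mostly up to about 92 µM; plate controls were DMSO only for no effect and tetraoctylammonium bromide control for full effect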
How it was run: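 Luminescent ATP readout after 24 hr treatment of a human lymphoblastoid line (LYMP2-025, 2500 cells/well, 37 C). Reagent developed 30 min at room temperature; AC50 fitted with the Hill equation.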

[3] = Cell Viability - LYMP2-002 (AID 977);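 note: series mostly up to about 92 µM; plate controls were DMSO only for no effect and 92 µM tetraoctylammonium bromide for full effect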
How it was run: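 Human lymphoblastoid cells, 2500/well, complete medium; 5 h 37 C settle; compound 24 h 37 C; CellTiter-Glo, 30 min RT; luminescence. Decrease in ATP = cytotoxicity; AC50 via Hill equation.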

[4] = Cell Viability - LYMP2-006 (AID 978); note: series mostly up to about 92 µM; % is set by controls: 0 for no effect and ±100 for the full control effect; nearly all actives have a fitted effect of over 60% in size
How it was run: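 Potency values are Hill-fit AC50s for decreases in intracellular ATP (CellTiter-Glo luminescence). LYMP2-006 lymphoblastoid cells, 2500 per well, were exposed to compound in complete culture medium for 24 hr at 37 C.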

[5] = Cell Viability - LYMP2-008 (AID 980); note: % is set by controls: 0 for no effect and ±100 for the full control effect; nearly all actives have a fitted effect of over 60% in size
How it was run: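 Measured: ATP-dependent luminescence, proportional to viable cell number, in human lymphoblastoid cells treated 24 hr with compound in complete culture medium. Values are AC50s from Hill-equation modelling of qHTS titrations.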

[6] = Cell Viability - LYMP2-010 (AID 981); note: % is set by controls: 0 for no effect and ±100 for the full control effect; nearly all actives have a fitted effect of over 55% in size
How it was run: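 This 24 hr viability screen uses LYMP2-010 lymphoblastoid cells, quantifies ATP via luciferase luminescence, and derives AC50 from Hill fits of qHTS concentration-response data.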

[7] = Cell Viability - LYMP2-012 (AID 982);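 note: cellular ATP by luciferase luminescence where a drop means cytotoxicity; cells exposed to compound for one day before reading; 0% = DMSO only and full loss = 92 µM tetraoctylammonium bromide; nearly all actives have a fitted effect of over 55% in size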
[8] = Cell Viability - LYMP2-014 (AID 983);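 note: series mostly up to about 92 µM; plate controls were DMSO only for no effect and 92 µM tetraoctylammonium bromide for full effect; nearly all actives have a fitted effect of over 50% in size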
How it was run: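 Quantitative HTS in lymphoblastoid cells: 24 hr compound exposure, then CellTiter-Glo ATP luminescence. Positive control was tetraoctylammonium bromide, 6.4pM to 92 uM.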

[9] = Cell Viability - LYMP2-016 (AID 984); note: % is set by controls: 0 for no effect and ±100 for the full control effect; nearly all actives have a fitted effect of over 55% in size
How it was run: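 Cytotoxicity was scored by luminescent ATP content (CellTiter-Glo) after 24 h compound exposure at 37 C of a human lymphoblastoid line at 2500 cells/well. Concentration-response data were fitted to the Hill equation for AC50.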

[10] = Cell Viability - LYMP2-018 (AID 985);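 note: plate controls were DMSO only for no effect and tetraoctylammonium bromide at 92 µM for full effect; nearly all actives have a fitted effect of over 50% in size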
How it was run: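 In this qHTS viability assay, cells are treated for 24 hr and cellular ATP is quantified by luciferase-based luminescence, with tetraoctylammonium bromide as positive control.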

[11] = Cell Viability - LYMP2-020 (AID 986)
How it was run: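 Cells at 2500 per well receive a 24 hr compound exposure at 37 C. Viability is measured as ATP-dependent luciferase luminescence, with AC50 modeled from qHTS concentration-response curves.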

[12] = Cell Viability - LYMP2-022 (AID 987)
How it was run: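 In this qHTS cytotoxicity screen, compound titrations were incubated 24 hr at 37 C with human lymphoblastoid cells in complete medium. Luciferase-based ATP luminescence provided the viability signal.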

[13] = Cell Viability - LYMP2-024 (AID 988);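 note: plate controls were DMSO only for no effect and 92 µM tetraoctylammonium bromide for full effect; nearly all actives have a fitted effect of over 60% in size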
How it was run: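 Cells at 2500 per well received compound for 24 hr after a 5 hr settling period. Viability was scored by CellTiter-Glo luminescence, with AC50 from Hill fits.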

[14] = Cell Viability - LYMP2-026 (AID 989); note: % is set by controls: 0 for no effect and ±100 for the full control effect; nearly all actives have a fitted effect of over 50% in size
How it was run: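 Acute toxicity screen in complete culture medium, with 24 hr compound exposure at 37 C. Viability read as cellular ATP via luciferase reaction, with tetraoctylammonium bromide (6.4pM to 92 uM) as positive control.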

[15] = Cell Viability - LYMP1-002 - Assay at 24 hr (AID 993); note: % is set by controls: 0 for no effect and ±100 for the full control effect
How it was run: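 Viability was judged from intracellular ATP using a luciferase read-out, following a 24-hour compound incubation at 37 C of lymphoblastoid cells seeded at 2500 per well. Concentration-response data were fitted to the Hill equation for AC50.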

[16] = Cell Viability - LYMP1-002 - Assay at 40 hr (AID 994);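 note: 0% = DMSO only and full inhibition = 92 µM tetraoctylammonium bromide; nearly all actives have a fitted effect of over 60% in size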
How it was run: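 Concentration-dependent ATP loss after 40 hr treatment at 37 C defined toxicity; AC50 values were obtained by fitting the standard Hill equation.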

[17] = qHTS Assay for Identification of Small Molecule Inducers of Hypoxia Response (AID 2120; active = well fitted curve in the direction sought with a large enough effect in the signal ratio, with a control signal flat, not every such curve was filed as active; the % refers to the signal ratio; note: 0% is about no effect)
How it was run: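 HRE-bla ME-180, 2500 cells/well, 0.5% dialyzed FBS medium; cpd titration, 17 h 37 degrees C; CCF4 2.5 h RT; Ex 405, Em 460/530 ratio -> %Activity, AC50.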

[18] = target: Estrogen receptor (Homo sapiens) (UniProt P03372); test: qHTS assay for small molecule antagonists of estrogen receptor alpha signaling (AID 588513; active = well fitted curve in the direction sought with a large enough effect in the signal ratio, with a control signal flat, not every such curve was filed as active; the % refers to the signal ratio; note: % is set by controls: 0 for no effect and ±100 for the full control effect)
How it was run: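 Antagonist mode: inhibition of 0.5 nM 17-beta-estradiol-driven beta-lactamase reporter in HEK 293 ER-alpha-UAS-bla cells, 18 h at 37C, CCF4 readout after 2 h at RT. Normalised to estradiol and DMSO; titration fitted to Hill.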

[19] = target: Estrogen receptor (Homo sapiens) (UniProt P03372); test: qHTS assay for small molecule agonists of estrogen receptor alpha signaling (AID 588514; calls by dose curve;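 note: 0% = vehicle only and 100% = reference agonist; nearly all actives have a fitted effect of over 70% in size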)
How it was run: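 Fluorescence from CCF4 cleavage reports ER-alpha-driven beta-lactamase expression in HEK 293 cells treated 18 hrs at 37 C. Data normalized to 17-beta-estradiol (20 nM) and DMSO, fitted to Hill equation.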

[20] = target: Glucocorticoid receptor (Homo sapiens) (UniProt P04150); test: qHTS assay for small molecule agonists of glucocorticoid receptor signaling (AID 588532; active = well fitted curve in the direction sought with a large enough effect in the signal ratio, with a control signal flat; the % refers to the signal ratio;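 note: 100% = dexamethasone at 0.1 µM and 0% = DMSO only wells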); conditions: HeLa MMTV-bla, beta-lactamase ratio, agonist, 18 h; active compounds read high; percent of dexamethasone control, DMSO zero
How it was run: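 HeLa GRE-bla reporter cells; 18 h compound exposure at 37 C; 2 h CCF4 loading at room temperature; fluorescence at 460 and 530 nm; EC50 by Hill equation.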

[21] = target: Glucocorticoid receptor (Homo sapiens) (UniProt P04150); test: qHTS assay for small molecule antagonists of glucocorticoid receptor signaling (AID 588533; active = well fitted inhibition curve with a large enough effect in the signal ratio, with a control signal flat, not every such curve was filed as active; the % refers to the signal ratio;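 note: cells stimulated with 2 nM dexamethasone as agonist; % is set by controls: 0 for no effect and ±100 for the full control effect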)
How it was run: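 Antagonist-mode qHTS: compound titrations added to GRE-bla HeLa cells, then dexamethasone 2 nM final; 18 h, 37 C. CCF4 FRET fluorescence normalized to dexamethasone and DMSO; IC50 from Hill fit.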

[22] = target: Peroxisome proliferator-activated receptor gamma (Homo sapiens) (UniProt P37231); test: qHTS assay for small molecule agonists of peroxisome proliferator-activated receptor gamma signaling (AID 588536; active = well fitted curve in the direction sought with a large enough effect in the signal ratio, with a control signal flat, not every such curve was filed as active; the % refers to the signal ratio;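 note: 0% = DMSO basal wells and 100% = rosiglitazone at 2 µM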)
How it was run: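 Cells were plated and held 6–6.5 h at 37 C, then compounds were added as a titration series. After a further 16 h, CCF4 dye was loaded for 2 h at room temperature and emission at 460/530 nm recorded.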

[23] = target: Peroxisome proliferator-activated receptor gamma (Homo sapiens) (UniProt P37231); test: qHTS assay for small molecule antagonists of peroxisome proliferator-activated receptor gamma signaling (AID 588537; active = well fitted inhibition curve with a large enough effect in the signal ratio, with a control signal flat, not every such curve was filed as active; the % refers to the signal ratio;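 note: reporter cells co-stimulated with 50 nM rosiglitazone agonist during compound treatment; % of control where 0% means no effect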)
How it was run: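 Read-out: CCF4 fluorescence (ex 405, em 460/530 nm) after 2 h at RT. Cells were HEK293 carrying a UAS-bla reporter and treated 16 h at 37 C with compound plus rosiglitazone (50 nM final). Normalized to rosiglitazone and DMSO.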

Peroxisome proliferator-activated receptor gamma (Homo sapiens), sequence (P37231 whole entry, looked up): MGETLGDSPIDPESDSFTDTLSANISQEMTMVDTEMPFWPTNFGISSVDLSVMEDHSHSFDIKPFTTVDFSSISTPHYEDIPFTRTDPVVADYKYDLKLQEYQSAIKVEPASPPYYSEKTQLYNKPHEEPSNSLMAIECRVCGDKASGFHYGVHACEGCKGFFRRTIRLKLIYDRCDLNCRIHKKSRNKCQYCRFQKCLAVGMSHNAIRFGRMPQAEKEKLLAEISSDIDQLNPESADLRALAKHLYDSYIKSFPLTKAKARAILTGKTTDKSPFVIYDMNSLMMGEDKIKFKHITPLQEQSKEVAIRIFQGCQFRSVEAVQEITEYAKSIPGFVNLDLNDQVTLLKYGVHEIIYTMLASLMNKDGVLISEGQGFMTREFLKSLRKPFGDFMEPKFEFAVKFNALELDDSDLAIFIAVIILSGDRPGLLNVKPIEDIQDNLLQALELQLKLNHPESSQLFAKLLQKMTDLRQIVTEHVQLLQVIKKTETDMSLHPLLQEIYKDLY
Estrogen receptor (Homo sapiens), sequence (P03372 whole entry, looked up): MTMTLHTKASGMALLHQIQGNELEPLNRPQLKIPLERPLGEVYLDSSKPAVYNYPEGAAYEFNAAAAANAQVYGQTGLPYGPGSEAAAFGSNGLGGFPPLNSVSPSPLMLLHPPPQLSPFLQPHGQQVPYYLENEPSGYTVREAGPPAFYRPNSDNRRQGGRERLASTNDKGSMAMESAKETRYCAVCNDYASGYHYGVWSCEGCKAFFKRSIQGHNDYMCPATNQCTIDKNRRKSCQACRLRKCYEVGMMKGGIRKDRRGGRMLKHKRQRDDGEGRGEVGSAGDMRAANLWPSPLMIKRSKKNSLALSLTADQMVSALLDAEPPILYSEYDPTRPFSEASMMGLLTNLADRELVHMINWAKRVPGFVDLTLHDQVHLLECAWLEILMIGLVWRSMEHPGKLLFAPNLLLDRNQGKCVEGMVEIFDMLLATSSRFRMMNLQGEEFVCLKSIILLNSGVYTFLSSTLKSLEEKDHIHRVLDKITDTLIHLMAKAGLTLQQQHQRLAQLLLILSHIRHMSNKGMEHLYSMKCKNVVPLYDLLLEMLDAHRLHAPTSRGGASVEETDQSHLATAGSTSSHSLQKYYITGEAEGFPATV
Glucocorticoid receptor (Homo sapiens), sequence (P04150 whole entry, looked up): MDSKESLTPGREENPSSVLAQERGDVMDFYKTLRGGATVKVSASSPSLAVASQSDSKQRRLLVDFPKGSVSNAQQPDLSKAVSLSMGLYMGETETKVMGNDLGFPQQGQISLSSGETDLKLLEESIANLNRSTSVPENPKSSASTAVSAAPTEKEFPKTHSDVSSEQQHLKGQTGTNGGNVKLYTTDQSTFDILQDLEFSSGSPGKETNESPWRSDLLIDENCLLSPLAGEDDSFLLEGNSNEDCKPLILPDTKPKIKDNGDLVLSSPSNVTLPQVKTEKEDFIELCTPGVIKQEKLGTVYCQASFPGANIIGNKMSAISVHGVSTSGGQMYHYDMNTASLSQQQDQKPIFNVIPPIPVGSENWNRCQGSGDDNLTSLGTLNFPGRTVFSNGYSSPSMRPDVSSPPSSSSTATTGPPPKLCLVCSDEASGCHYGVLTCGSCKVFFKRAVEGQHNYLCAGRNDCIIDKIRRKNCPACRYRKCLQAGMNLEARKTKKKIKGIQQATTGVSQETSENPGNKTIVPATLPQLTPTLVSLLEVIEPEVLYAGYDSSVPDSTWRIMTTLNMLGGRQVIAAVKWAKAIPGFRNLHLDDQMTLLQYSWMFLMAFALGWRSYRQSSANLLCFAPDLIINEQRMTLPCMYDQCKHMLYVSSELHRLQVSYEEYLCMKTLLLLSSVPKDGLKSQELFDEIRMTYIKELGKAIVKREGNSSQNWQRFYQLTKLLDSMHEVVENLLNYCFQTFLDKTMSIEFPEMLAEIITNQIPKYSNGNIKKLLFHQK

CCCCOC(=O)c1ccccc1C(=O)OCCCC
inactive: Potency [1] | Potency [2] | Potency [3] | Potency [4] | Potency [5] | Potency [6] | Potency [7] | Potency [8] | Potency [9] | Potency [10] | Potency [11] | Potency [12] | Potency [13] | Potency [14] | Potency [15] | Potency [16] | outcome [17] | Potency [18] | Potency [19] | activation [20] -1.41% and -0.473% | Potency [21] | outcome [22] | Potency [23]

— PubChem BioAssay (NCATS)
